Source: PubChem (National Center for Advancing Translational Sciences (NCATS))
D3 ag: activates the human D3 dopamine receptor | AID 652048 | 410,000 compounds, 0.58% hits | max activation, % | P35462 | D3R DiscoveRx beta-arrestin cells, luminescence, 90 min; in the data active = max activation above about 30%; note: 0% is about no effect
Target sequence (P35462 whole entry, looked up): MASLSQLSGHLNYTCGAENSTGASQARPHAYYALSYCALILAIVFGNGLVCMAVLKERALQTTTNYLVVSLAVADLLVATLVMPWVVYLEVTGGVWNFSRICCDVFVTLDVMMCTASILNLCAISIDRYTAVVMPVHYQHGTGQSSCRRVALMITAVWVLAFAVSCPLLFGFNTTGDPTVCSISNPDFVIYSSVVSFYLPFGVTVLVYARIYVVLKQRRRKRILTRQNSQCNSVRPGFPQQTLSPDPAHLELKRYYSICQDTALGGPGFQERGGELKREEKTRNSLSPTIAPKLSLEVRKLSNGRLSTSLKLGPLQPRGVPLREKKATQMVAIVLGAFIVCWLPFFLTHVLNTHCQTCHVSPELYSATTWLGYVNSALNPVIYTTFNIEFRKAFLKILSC
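Agonist-mode cell screen: cells plated at 1500/well and incubated overnight at 37 °C, then exposed to library compounds for 90 min at 37 °C. Detection reagent was added for 30–60 min at room temperature, and luminescence was read.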
D3 antag: blocks the human D3 dopamine receptor. D3R cells, DiscoveRx beta-arrestin luminescence, antagonist mode; stronger effect = lower value. 360,000 compounds, 2.5% hits. P35462. AID 652054. max response, negative = inhibition, %; in the data active = max response below about -50%; inconclusive = no clear call, values can overlap the other calls; note: % is set by controls: 0 for no effect and ±100 for the full control effect
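Cells plated overnight at 1500 cells/well, then exposed to library compounds with dopamine controls for 90 minutes at 37 degrees C. DiscoveRx reagent added for 30–60 minutes at room temperature; luminescence read, quantitative HTS format.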
GRP78 ERSR act: induces the endoplasmic reticulum stress response in human glioma cells | U87-MG GRP78 promoter luciferase reporter, 16 h | Potency, µM, without a hit: top-dose activation, most hits filed as activators | 420,000 compounds, 0.02% hits; note: potency is the fitted concentration of half-maximal effect; series mostly up to about 76 µM; % of control where 0% means no effect; nearly all actives have a fitted effect of over 35% in size
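ERSR induction read as luciferase luminescence (Bright-Glo, 10 min at room temperature) in stably transfected human U87-MG glioma cells exposed to compounds for 16 h, using GRP78 as sensor.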
Nrf2 ARE act: Nrf2 pathway activation; 410,000 compounds, 0.31% hits; Potency, µM (doses to about 46.1 µM), without a hit: at the highest dose activation, usual class: activators; AREc32 ARE-luciferase reporter (MCF7-derived line), luminescence, 24 h; note: potency is the fitted concentration of half-maximal effect; % of control where 0% means no effect; nearly all actives have a fitted effect of over 65% in size
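For detection, Steady-Glo was added and plates sat 30 min at RT; before that, AREc32_Fluc cells grown overnight in OPTI-MEM/5% FBS had been treated with 23 nL compound for 24 hr at 37 deg C.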
An asterisk follows results filed as active; ? = inconclusive; · = no result shown; ! = not confirmed by another sample; [ ] = another dose, or the depositor's remark. An excerpt weighted towards active compounds, which were near 3% of everything screened. Unless noted, calls come from the whole dose curve; as a rule, active = well fitted curve in the direction sought with a large enough effect; inconclusive = small, poorly fitted or top-dose-only effect, or another doubt; inactive = no such curve, though single readings can be large; an effect the other way counts as inactive or inconclusive.

SMILES	D3 ag	D3 antag	GRP78 ERSR act	Nrf2 ARE act
CCC(Sc1nc2ccccc2c2nc(CCc3c(C)n[nH]c3C)nn12)C(=O)Nc1ccccc1F (centres undefined)	-1.9	·	0.1%	-1.2%
Cc1ccccc1C(=O)N1CCN(c2ccc(NC(=O)c3ccc([N+](=O)[O-])o3)cc2)CC1	-9.4	-71.6*	-14.8%	?
Cc1ccc(-c2nc3cc(Cl)ccc3o2)cc1NC(=O)COc1ccccc1C	·	·	2.9%	·
CN1CCN(Cc2cc(=O)oc3cc4c(cc23)CCC4)CC1	-8.3	?	-1.4%	-0.9%
COc1ccccc1NC(=O)CC1SC(=N)N(c2ccccc2)C1=O (centres undefined)	-13.8	0.0	1.5%	0.5%
Cc1cc(C)c(NC(=O)c2ccc(CN3CCc4ccccc4C3)cc2)c(C)c1	-10.7	-52.8*	-2.9%	2.6%
Cc1cccc(OCC(=O)OCc2cc(=O)n3nc(C4CC4)sc3n2)c1	0.4	·	-0.9%	-1.0%
O=C(CN1C(=O)CSc2ccc(S(=O)(=O)N3CCCC3)cc21)NCc1ccccc1Cl	-6.1	·	-2.9%	0.0%
Cc1ccccc1Cn1nc(C)c(NC(=O)c2noc3c2CC(C(C)(C)C)CC3)c1C (centres undefined)	33.7*	3.5	-4.6%	0.2%
CCOc1ccc(CO[C@@H]2O[C@H](CO)[C@@H](O)[C@H](O)[C@H]2NC(C)=O)cc1OC	11.6	20.5	-2.4%	-0.3%
O=C(O)CCCN1C(=O)/C(=C/c2ccc(-c3nc4ccccc4s3)o2)SC1=S	-1.0	-81.8*	-1.5%	2.2%
COc1ccc(CNC(=O)c2[nH]c(C(F)(F)F)nc2-c2ccccc2)cc1OC	-8.5	-57.6*	-3.1%	-0.3%
Cc1ccc(S(=O)(=O)/N=C2/NC(=O)/C(=C/c3ccc(Br)o3)S2)cc1	-1.2	13.3	-1.6%	0.3%
Cc1noc(NS(=O)(=O)c2ccc(NC(=O)c3ccc(Br)o3)cc2)c1C	-0.2	-71.6*	0.2%	1.7%
CC(=O)N1CCc2cc(Br)cc(S(=O)(=O)N3CCN(c4cccc(C(F)(F)F)c4)CC3)c21	-22.4	·	-3.3%	-0.9%
CC(C)C[C@H]1CNC(=O)C(=O)N1CC1CCN(CCC(C)(C)C)CC1	-17.8	-20.5	-3.4%	0.5%
CC(C)CCn1c(N)c(S(=O)(=O)c2cccs2)c2nc3ccccc3nc21	-6.8	-87.4*	-6.6%	-0.7%
COCCn1c(SCC(=O)NNC(=O)c2cc(Cl)ccc2OC)nnc1-c1ccncc1	-28.1	-100.3*	-1.6%	0.0%
Cc1cc(=O)oc2cc(OCC(O)CN3CCN(c4ccccc4)CC3)ccc12 (centres undefined)	37.1*	0.0	-2.8%	3.5%
O=c1c2c3c(sc2n(CCN2CCCCC2)c(=O)n1Cc1ccco1)CCCCC3	-46.0	-92.8*	-1.6%	-1.4%
CCOC(=O)c1ccc(NC(=O)c2ccc(CN3CCc4ccccc4C3)cc2)cc1	-15.6	?	-3.6%	0.3%
COc1cc(/C=C(/C#N)c2ccccc2)ccc1Oc1ccc([N+](=O)[O-])cn1	12.6	36.6	5.5%	1.6%
Cc1ccc2c(/C=C/c3c[nH]c4ccccc34)ccnc2c1C	·	·	-1.1%	·
COc1cc(/C=N/n2cnnc2)ccc1OS(=O)(=O)c1ccccc1[N+](=O)[O-]	-5.1	14.3	3.4%	12.6µM*
O=C(c1ccc(OC2CCN(CCc3ccccc3)CC2)cc1)N1CCCC(O)C1 (centres undefined)	-10.9	-7.6	-6.4%	0.8%
SMILES	D3 ag	D3 antag	GRP78 ERSR act	Nrf2 ARE act
CN1c2ccsc2/C(=N/NC(=O)c2c(F)cccc2F)CS1(=O)=O	-9.0	-25.1	-6.9%	0.0%
Cc1cccc(C)c1OCc1cn(CC(=O)c2ccc(O)cc2)nn1	-13.4	-61.5*	-0.5%	0.2%
OC(COCc1ccc(Cl)cc1)CN1CCc2ccccc2C1 (centres undefined)	-10.5	-71.9*	-4.0%	0.1%[9.22 µM]
Clc1cc(Cl)c(OCC#CI)cc1Cl	2.4	·	-11.5%	·
N#C/C(=C/c1ccc(N2CCOCC2)o1)c1nc2ccccc2[nH]1	-0.7	24.6	-8.9%	0.0%
Cc1csc2c(=O)sc(NC(=O)c3ccco3)nc12	2.1	3.1	3.8%	?
COc1ccc(-c2c(C(=O)c3ccccc3)[nH]c(N)c2C(=O)c2ccc(Br)cc2)cc1OC	-4.0	-73.1*	·	4.5%
Cn1c(/C(C#N)=C(\O)c2ccc([N+](=O)[O-])cc2)nc2ccccc21	-4.5	-22.6	0.4%	4.0%
Nc1nonc1-n1nnc(C(=O)N/N=C/c2cccc(Cl)c2)c1CSc1ccc(Cl)cc1	2.9	11.3	3.0%	-0.8%
Cc1cccc2c3c(ccc12)C1=C(C(=O)C3=O)[C@@H](C)CO1	·	·	-3.5%	·
Cc1cc(C(=O)COC(=O)c2ccc([N+](=O)[O-])o2)c(C)n1CC1CCCO1 (centres undefined)	0.6	7.8	-0.9%	15.8µM*
CC(=O)Nc1ccc(S(=O)(=O)NCc2ccc(C(=O)NCCN3CCCCCC3)cc2)cc1	-16.7	-53.2*	-2.7%	0.0%
COc1cc(/C=N/N2CCN(Cc3ccc(C)cc3)CC2)cc(OC)c1O	-22.8	-78.6*	-4.6%	-0.3%
C=CCc1ccc(OCC(O)CN2CCC(Cc3ccccc3)CC2)c(OC)c1 (centres undefined)	-17.4	-23.8	-3.4%	2.2%
COc1cc(NC(=O)CC[C@H]2O[C@@H](n3cnc4c(NC(=O)c5ccccc5)ncnc43)[C@H](O)[C@@H]2O)cc(OC)c1OC	-10.2	-51.9*	-2.4%	-0.7%
c1ccc2c(-c3c[nH]c4ccccc34)c3ccccc3nc2c1	-4.3	-53.3*	2.8%	0.4%
S=C(Nc1ccccc1)Nc1ccccn1	2.9	1.7	0.4%	9.7%
CCCc1[nH][nH]c(=O)c1C(c1ccc(Br)cc1)C(C#N)C#N (centres undefined)	-11.0	0.0	-1.3%	2.6%
CC1CCN(C(=O)c2cccc(NC(=O)c3nsc4ccccc34)c2)CC1	0.2	·	-6.2%	0.9%
Cc1nc(-[n+]2nc(-c3ccncc3)nn2-c2ccccc2)sc1C	-23.0	-101.8*	-5.6%	-0.6%
OC(COc1ccccc1CNCc1cccnc1)CN1CCc2ccccc2C1 (centres undefined)	-21.8	-5.0	-2.6%	5.3%
Fc1ccc(NC(=S)NC2CCN(Cc3ccccc3)CC2)cc1	1.5	-54.5*	-3.7%	-0.4%
CCC1Nc2ncnc(N3CCOCC3)c2N(Cc2ccc(Br)cc2)C1=O (centres undefined)	-23.1	-3.8	-1.1%	-0.2%
